Test results from PubChem BioAssay (NCI).
Compounds without any hit were thinned out: in the full panel of roughly 83,000, 20% have a hit.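 Results are percent growth after 48 hours of single-concentration exposure. 100 means growth as in untreated cells, lower positive values show inhibition; negative values down to -100 show cell death.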 Values without a mark were called inactive. Active and inactive are the calls of the source. Rule for the calls: active = growth percent below 10; inactive = the rest.

Assays:
Assay in all cases: NCI-60 one-dose screen, 48 h (100 = growth as untreated, 0 = no growth, -100 = all killed)
Settings in all cases: 10 µM unless noted
[1] = tested on: SK-MEL-2 melanoma
[2] = tested on: EKVX NSCLC
[3] = tested on: SN12C renal
[4] = tested on: UO-31 renal
[5] = tested on: TK-10 renal
[6] = tested on: ACHN renal
[7] = tested on: CAKI-1 renal
[8] = tested on: A498 renal
[9] = tested on: CCRF-CEM leukemia
[10] = tested on: MOLT-4 leukemia
[11] = tested on: SR leukemia
[12] = tested on: RPMI-8226 leukemia
[13] = tested on: OVCAR-8 ovarian
[14] = tested on: OVCAR-5 ovarian
[15] = tested on: OVCAR-4 ovarian
[16] = tested on: SK-OV-3 ovarian
[17] = tested on: IGROV1 ovarian
[18] = tested on: OVCAR-3 ovarian
[19] = tested on: HS 578T breast
[20] = tested on: NCI/ADR-RES ovarian

Compound | growth [1] [%] | growth [2] | growth [3] [%] | growth [4] | growth [5] | growth [6] | growth [7] | growth [8] | growth [9] | growth [10] | growth [11] | growth [12] | growth [13] [%] | growth [14] [%] | growth [15] | growth [16] | growth [17] | growth [18] | growth [19] | growth [20] [%]
Cc1c(C(N)=O)sc2nc(C)n(/N=c3\scc(-c4ccccc4)n3Cc3ccccc3)c(=O)c12 | 10 | -6.97% (active) | 47.7 | 4.13% (active) | 2.89% (active) | 7.27% (active) | -40.6% (active) | 0.708% (active) | -12.2% (active) | 12.1% | 12.8% | -10.3% (active) | 14.7 | 47.9 | 33.5% | 58.6% | 10.9% | 4.32% (active) | -14.6% (active) | 18.9
Cc1nc(Nc2cccc(NC(=O)Nc3ccc(Cl)cc3)c2)c2ccccc2n1 | 107 | 87.2% | 92.9 | 88.2% | 104% | 105% | 80.4% | 81.8% | 82.9% | 76.7% | 22.1% | 66.8% | 93.9 | 106 | 47.8% | 97.8% | 102% | 90.7% | 104% | 87.4
NC(N)=N/N=C/c1ccc(Br)cc1 | 77.8 | 62.4% | 62.1 | 47.4% | 13.9% | 44.5% | 27.1% | 44.8% | 32.6% | 38.9% | 18.4% | 21.5% | 78.9 | 73.5 | 51.8% | -19.4% (active) | 19.3% | 62.3% | 67.5% | 28.2
Cc1cc(=O)[nH]c(N/N=C/c2cc(Br)ccc2O)n1 | 26.9 | 9.68% (active) | 48.1 | -3.92% (active) | 45% | 14.5% | -5.73% (active) | 42.2% | 22.8% | 15.3% | 28.4% | 31.2% | 16.7 | 39.1 | 7.34% (active) | 19.1% | -0.435% (active) | 6.58% (active) | 69% | 10.2
COc1ccc(N=c2nc3sc4cc(Cl)ccc4n3c(N)c2C#N)cc1 | 58.6 | 70.8% | 98.4 | 64.1% | 118% | 98.2% | 69.2% | 100% | 89.2% | 37.7% | 91.2% | 101% | 59.3 | 107 | 55.6% | 59.4% | 80.4% | 114% | 34.5% | 63.8
O=C(Oc1ccc([N+](=O)[O-])cc1)c1ccc(CBr)cc1 | 101 | 103% | 89.9 | 83.3% | 99.3% | 95.2% | 86.2% | 86.5% | 68.7% | 82.7% | 74.7% | 81.6% | 96.2 | 103 | 111% | 147% | 90.7% | 114% | 96.7% | 99.3
NC(=S)c1csc(CCNC(=O)c2ccccc2)n1 | 115 | 115% | 91.8 | 91% | 107% | 105% | 91.3% | 89.6% | 90.3% | 102% | 107% | 102% | 106 | 117 | 91.2% | 101% | 112% | 113% | 102% | 110
Cc1ccc(-n2nnc(C3=NCCc4c3[nH]c3ccc(Cl)cc43)c2C)cc1 | 62.6 | 70.8% | 81.6 | 57.8% | 78.9% | 57.2% | 56.1% | 66.5% | 27.8% | 49.6% | 52.8% | 58.6% | 66.8 | 80.2 | 76.8% | 87% | 90.5% | 83.5% | 87.8% | 76.3
COc1cc(C2C=C(c3cccc(NC(C)=O)c3)Nc3ncnn32)cc(OC)c1OC (stereo not given) | 64.9 | 37.2% | 32.9 | 59.6% | 4.84% (active) | 52.8% | -10.6% (active) | 1.13% (active) | 11.5% | 9.75% (active) | -5.94% (active) | 19% | 24.3 | 34.8 | 59.8% | 35.5% | 30.4% | -40.5% (active) | 19% | 76.1
CSc1ccc(Cl)c(C(=O)Nc2sccc2C(N)=O)c1 | 92.7 | 108% | 93.6 | 80.6% | 158% | 102% | 112% | 94.2% | 94.1% | 125% | 104% | 95.3% | 94.4 | 98.2 | 83.5% | 115% | 105% | 100% | 99.4% | 99
COc1cc(/C=C/c2nc(Nc3ccc(S(=O)(=O)Nc4cc(C)on4)cc3)c3ccccc3n2)ccc1O | 72 | 73.3% | 60.7 | 58% | 93% | 83.6% | 45% | 95.2% | 55.9% | 42.1% | 19.4% | 72.9% | 73.5 | 88.7 | 91% | 86% | 59.5% | 65.2% | 78.5% | 51
Cc1ccc(/C(=N\N=C(N)N)c2ccccc2)cc1 | 71.3 | 34.3% | 26.9 | 24.8% | 42.2% | 20.4% | 41.2% | 20.1% | 14% | 13.3% | 10.8% | -7.92% (active) | 22.4 | 51.4 | 15.8% | 4.12% (active) | -0.836% (active) | -38.5% (active) | 31.5% | 15.5
CSc1nc(N)c(CNC(C)c2ccccc2)c(=O)n1C (stereo not given) | 98.9 | 100% | 101 | 80.5% | 120% | 97.9% | 107% | 102% | 106% | 93.1% | 103% | 109% | 97.9 | 91.7 | 104% | 97.5% | 101% | 110% | 99.6% | 100
Nc1c(-c2nc3ccc(Br)cc3c(=O)[nH]2)nnn1-c1ccccc1 | 94.6 | 101% | 95.5 | 106% | 84.3% | 71.6% | 103% | 87.4% | 93.3% | 85.1% | 57.7% | 92.1% | 97.7 | 95.8 | 6.63% (active) | 112% | 90.3% | 80.2% | 91.8% | 80.9
COc1ccc(/C(C)=C(\c2ccc(Cl)cc2)c2ccc(OCCN(C)C)cc2)cc1F | 105 | 81.6% | 70.6 | 54.7% | 59.1% | 92% | 56.2% | 98.5% | 40.2% | 39.5% | -32% (active) | -29.2% (active) | 65.5 | 78 | 56.1% | 92.9% | 47.6% | 64.7% | 64.3% | 78.9
CN(C)CCN1C(=O)c2cccc3c(-c4ccc(-c5nc6c7ccccc7c7ccccc7c6[nH]5)cc4)ccc(c23)C1=O | 105 | 93.9% | 97.4 | 96.8% | 105% | 112% | 88% | 100% | 55.4% | 84% | 38.6% | 54.9% | 52 | 123 | -2.99% (active) | 109% | 96.3% | 117% | 117% | 88.1
